sEH activator = increases human soluble epoxide hydrolase activity; P34913; purified human sEH enzymatic activity, activator screen; activation, % at 2 µM; actives 0.04% (n = 91,000); AID 717; in the data active = activation above about 37%
CYP2C19 act = increases human CYP2C19 enzyme activity. P33261. 96,000 tested, under 10 active. recombinant CYP2C19, luciferin-H EGE luminescence; active compounds read high; 0 = fully inhibited enzyme, 1 = untreated enzyme. AID 1025. activation factor at 5 µM;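 active = activation factor of at least 2 at 5 µM in the primary screen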
Target sequence (P33261 whole entry, looked up): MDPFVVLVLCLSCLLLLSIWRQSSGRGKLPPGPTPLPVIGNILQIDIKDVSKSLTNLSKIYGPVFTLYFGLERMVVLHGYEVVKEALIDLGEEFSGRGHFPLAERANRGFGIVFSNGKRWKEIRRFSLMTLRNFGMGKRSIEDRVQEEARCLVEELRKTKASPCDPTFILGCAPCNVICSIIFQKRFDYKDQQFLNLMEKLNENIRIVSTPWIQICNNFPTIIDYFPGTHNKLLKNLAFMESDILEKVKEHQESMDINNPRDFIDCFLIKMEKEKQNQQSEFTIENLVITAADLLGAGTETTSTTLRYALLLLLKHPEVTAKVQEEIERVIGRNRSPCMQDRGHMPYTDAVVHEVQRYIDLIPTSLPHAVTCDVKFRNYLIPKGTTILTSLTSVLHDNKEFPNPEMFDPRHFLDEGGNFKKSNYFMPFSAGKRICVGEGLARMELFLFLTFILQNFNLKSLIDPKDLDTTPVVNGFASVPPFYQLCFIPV
CYP2C9 inh = blocks human cytochrome P450 2C9; P11712; CYP2C9 Supersomes, luciferin-H conversion, luminescence; inhibition, % at 5 µM; actives 20% (n = 96,000); AID 777;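 active = blocking of liver enzyme CYP2C9 beyond about 50% at 5 µM, limit read from the data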
CYP2C19 inh = inhibitors of human CYP2C19; P33261; CYP2C19 Supersomes, luciferin-H EGE luminescence, 30 min; inhibition, % at 5 µM; actives 21% (n = 96,000); AID 778;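 active = CYP2C19 inhibition above a set limit at 5 µM in the primary screen, cut at about 50% in these data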
sEH inhibitor = inhibitors of human soluble epoxide hydrolase; actives 0.34% (n = 91,000); inhibition, % at 2 µM; P34913; AID 707; recombinant human sEH enzymatic activity assay; in the data active = inhibition above about 80%
CYP2C9 act = activators of human CYP2C9. P11712. recombinant CYP2C9, luciferin-H conversion, luminescence; active compounds read high; factor 1 = untreated enzyme, 0 = blocked. activation factor at 5 µM. actives 1.4% (n = 96,000);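 active = activation factor of 2 or more for CYP2C9 at a 5 µM dose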
Of the large screens only hits and unclear results are named; the others gave an inactive call. Rows were chosen to be rich in hits. Some 27% of all compounds tested hit in one or more screens of this group.

COc1ccc(NC(=O)CNS(=O)(=O)c2ccccc2)cc1Cl	CYP2C19 inh 63
COc1ccc(/C=N/O)cc1COc1ccc(NC(C)=O)cc1	none (no result: CYP2C19 act, CYP2C9 inh, CYP2C19 inh, CYP2C9 act)
O=C(OC1CCCCC1=O)c1cc(=O)c2ccccc2o1 (stereo not given)	none
COc1cccc(NC(=O)Cn2c(=O)oc3ccccc32)c1	CYP2C19 inh 68
COc1ccc(C)cc1N(CC(=O)O)S(=O)(=O)c1ccc(C)cc1	none
Cc1ccc(N2CCN(S(=O)(=O)N3CCCCCC3)CC2)cc1Cl	none
COc1ccc(-n2c(SCC(N)=O)nnc2-c2ccccc2F)cc1	none (no result: CYP2C19 act, CYP2C9 inh, CYP2C19 inh, CYP2C9 act)
CCCOc1ccc(-c2nnn(CC(=O)Nc3cccc(C(=O)OC)c3)n2)cc1	CYP2C9 inh 92 (no result: sEH activator, sEH inhibitor)
COc1ccc(S(=O)(=O)N2CCN(Cc3ccccc3)CC2)cc1	CYP2C19 inh 89
O=C(Cn1cnc2c(cnn2-c2ccc(Cl)cc2)c1=O)NCC1CCCO1 (stereo not given)	none
Cc1cc2c(nn1)CCC/C2=N\O	none
CCN(CC)CCN(C(=O)Cn1nnc(-c2ccc(OC)c(OC)c2)n1)C(C(=O)NC1CCCC1)c1ccc(F)cc1 (stereo not given)	none
CCC(C)Nc1nc(SC(C(C)=O)C(C)=O)nc(N(C)C)n1 (stereo not given)	CYP2C9 inh 61.5, CYP2C19 inh 51.8
CCCn1c2ccccc2c2nnc(SCC(=O)Nc3nnc(CC(=O)OCC)s3)nc21	CYP2C9 inh 98.4, CYP2C19 inh 94.6
COc1cc(O)c2c(c1)OC(C)(C)CC2=O	none
CCn1c(SCc2ccc(C(=O)OC)o2)nnc1-c1c[nH]c2ccccc12	CYP2C9 inh 83, CYP2C19 inh 98 (no result: sEH activator, sEH inhibitor)
CCN(CC)CCN(Cc1cc2cc3c(cc2[nH]c1=O)OCCO3)C(=O)NC1CCCCC1	none
Cc1ccc(NC(=O)/C(=C\c2cccnc2)NC(=O)c2ccco2)cc1	none
c1ccc(-c2nc3nonc3nc2-c2ccccc2)cc1	CYP2C19 inh 66
Nc1c(C(=O)NCc2ccc3c(c2)OCO3)nnn1-c1ccc(OC(F)(F)F)cc1	none
CN(Cc1ccccc1)S(=O)(=O)c1ccc2c(c1)n(C)c(=O)n2C	CYP2C19 inh 65
O=S(=O)(Nc1nc2ccc(S(=O)(=O)N3CCCCC3)cc2s1)c1ccccc1	CYP2C9 inh 99.3
CCOC(=O)C1CCc2sc(N)c(C#N)c21 (stereo not given)	none
CC1CCCCN1C(=O)CN1C(=O)CN(C)C(=O)c2ccccc21 (stereo not given)	none
Cc1ccc2oc3c(c(=O)c2c1)C(c1cccc(O)c1)N(c1ccccn1)C3=O (stereo not given)	none (no result: sEH activator, sEH inhibitor)
COc1ccccc1NS(=O)(=O)c1ccc(NC(C)=O)cc1	CYP2C19 inh 93.0
CCOC(=O)c1cnc2c(-c3ccccc3)cnn2c1N	CYP2C9 inh 57.3, CYP2C19 inh 63.4
O=C(Nc1ccccc1)N1CCCC(c2nc(-c3cccs3)no2)C1 (stereo not given)	CYP2C19 inh 86.9 (no result: sEH activator, sEH inhibitor)
C(=N\Nc1nc(-c2ccccc2)cs1)/c1cccs1	none
CCOc1cc(C)c(C(C)C)cc1S(=O)(=O)n1ccc(C)n1	CYP2C19 inh 54.2
Cc1c(S(=O)(=O)N2CCOCC2)c(=O)n(C)c(=O)n1C	none
CCN(CC(=O)Nc1ccc([N+](=O)[O-])cc1OC)c1ccccc1	CYP2C9 inh 77.8, CYP2C19 inh 53.0
COc1cccc(-c2csc(N3CCN(C(=S)Nc4ccccc4OC)CC3)n2)c1	CYP2C19 inh 70
COc1cccc(NC(=O)CCNC(=O)Cn2ccc3ccccc3c2=O)c1	CYP2C9 inh 70.8
Nc1c(Cl)cc2c(c1Oc1ccccc1)C(=O)c1ccccc1C2=O	none
Cc1ccc(OCC(O)CN2C(=O)NC(C)(C)C2=O)cc1C (stereo not given)	CYP2C19 inh 84.0
CC(=O)Oc1ccc(C(=O)Nc2cc(C)ccc2NC(=O)COc2ccccc2)cc1	CYP2C9 inh 58
N/C(=N\OC(=O)C(c1ccccc1)c1ccccc1)c1ccccn1	none (no result: CYP2C19 act, CYP2C9 inh, CYP2C19 inh, CYP2C9 act)
CCCCN(CCCC)c1cc(C)nc(-c2ccccc2O)n1	none
Cc1ccc(Oc2c(C=O)c3ccccc3n2C)cc1	CYP2C19 inh 67.8
CCc1ccc(NS(=O)(=O)c2cccs2)cc1	CYP2C9 inh 67.0, CYP2C19 inh 56.4
CCCCOC(=O)CCn1[nH]c(=O)c2ccccc2c1=O	CYP2C9 inh 91.6, CYP2C19 inh 84.5 (no result: sEH activator, sEH inhibitor)
CC(OC(=O)c1cc2sccc2n1C)C(=O)NCCc1ccccc1 (stereo not given)	CYP2C9 inh 82.7, CYP2C19 inh 52.5
COC(=O)CC(NS(=O)(=O)c1cccs1)c1ccccc1Cl (stereo not given)	CYP2C19 inh 93.9
COc1ccc(-c2nc3ccccc3s2)cc1O	CYP2C9 inh 72
COc1ccc(CN(CCCN2CCOCC2)C(=O)Nc2cccc(Cl)c2)cc1OC	CYP2C9 inh 97.1, CYP2C19 inh 80.0 (no result: sEH activator, sEH inhibitor)
COc1ccc(-c2cc(C(=O)NC(C)C)no2)cc1	none
CCN(CC1COc2ccccc2O1)C(=S)Nc1ccccc1 (stereo not given)	CYP2C19 inh 56
N#Cc1cc2c(nc1SCc1cccc(Cl)c1)CCCCC2	none (no result: sEH activator, sEH inhibitor)
CCn1c(-c2ccc3ncccc3c2)n[nH]c1=S	none
CCCCOC(=O)C(C)Nc1n[nH]c(=O)[nH]c1=O (stereo not given)	none
CN(C)S(=O)(=O)c1cccc(N=c2scc(-c3ccc4c(c3)NC(=O)CO4)n2CC2CCCO2)c1 (stereo not given)	CYP2C9 inh 50.3
Cc1[nH]c2c(C)cccc2c(=O)c1Br	none (no result: sEH activator, sEH inhibitor)
Cc1ccccc1OC(=O)n1c(=S)oc2cc(Cl)ccc21	none
COc1ccc2nc(C(F)(F)C(F)(F)F)c(C#N)c(N)c2c1	none
Cc1cccc(NC(=O)CS(=O)(=O)c2cn(C)c3ccccc23)c1	CYP2C19 inh 55.8 (no result: sEH activator, sEH inhibitor)
C=CCN1CC(c2nc3ccccc3n2Cc2ccccc2)CC1=O (stereo not given)	none (no result: sEH activator, sEH inhibitor)
COc1cc(C)c(Cl)cc1S(=O)(=O)n1ccnc1C	CYP2C19 inh 92.4
CCNC(=S)N(Cc1ccc(OC)cc1)C1CC(=O)N(c2ccc(OCC)cc2)C1=O (stereo not given)	none
COc1ccc(-c2cc(C(=O)OC3CCOC3=O)c3ccccc3n2)cc1 (stereo not given)	CYP2C9 inh 96
Cc1nn(C(=O)c2c([N+](=O)[O-])cnn2C)c(C)c1Cl	none (no result: CYP2C19 act, CYP2C9 inh, CYP2C19 inh, CYP2C9 act)
Cc1[nH]c(=O)[nH]c(=O)c1S(=O)(=O)N(C)Cc1ccccc1	none (no result: sEH activator, sEH inhibitor)
CCN=C(Nc1ccc2c(c1)OCO2)SC1CC(=O)N(c2ccccc2F)C1=O (stereo not given)	CYP2C9 inh 100.0
O/N=C\c1cccn1-c1ccc(Br)cc1	CYP2C19 inh 68
COc1cc(-c2nnc(SCc3ccccc3Cl)o2)cc(OC)c1OC	none
CCc1cccc(NC(=O)COc2ccccc2)c1	CYP2C19 inh 52
COc1cc(NS(=O)(=O)c2ccc(F)cc2)c(OC)cc1NC(=O)C1CC1	CYP2C19 inh 97.9 (no result: sEH activator, sEH inhibitor)
